In PubChem BioAssay:
The source made the active and inactive calls.

Legend:
[1] = small molecules captured by biotinylated probe aFSTL3 – biochemical, small-molecule microarray, fluorescence 635/667, stem cell growth factor project, primary screen (AID 1064); conditions: higher = more signal;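 also: measures binding of the biotinylated anti-FSTL3 antibody to printed compounds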
[2] = binders from COS7 lysate, DM2A8 probe, primary screen, torsin A project, cell lysate, small-molecule microarray, fluorescence 635/667 (AID 1065); conditions: higher = more signal, COS7 lysate expressing mutant human TOR1A
[3] = small molecules captured by biotinylated probe aFGF2 – biochemical, small-molecule microarray, fluorescence 635/667, stem cell growth factor project, primary screen (AID 1067); conditions: higher = more signal;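 also: measures binding of biotinylated aFGF2 protein to printed compounds on slides; z-score merges feature fluorescence and signal-to-noise across triplicate slides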
[4] = small molecules captured by biotinylated probe aFGF10 – biochemical, small-molecule microarray, fluorescence 635/667, stem cell growth factor project, primary screen (AID 1071); conditions: higher = more signal;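 also: score merges 667 nm spot intensity and signal to noise from triplicate slides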
[5] = biological target: Neurogenic locus notch homolog protein 2 (Homo sapiens) (UniProt Q04721); test: small molecules binding Notch2 protein – biochemical, small-molecule microarray, 635 nm fluorescence, stem cell growth factors, primary screen (AID 1073); conditions: higher = more signal
[6] = biological target: Pro-neuregulin-1, membrane-bound isoform (Homo sapiens) (UniProt Q02297); test: small molecules binding neuregulin-1 protein – biochemical, small-molecule microarray, fluorescence 635/667, psychiatric disease protein project, primary screen (AID 1075); conditions: NRG1 binding, 635 nm fluorescence, higher = more signal;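 also: score combines 667 nm spot fluorescence with signal to noise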
Sequence of Pro-neuregulin-1, membrane-bound isoform (Homo sapiens) (Q02297 whole entry, looked up, the tested form may be a part, canonical isoform): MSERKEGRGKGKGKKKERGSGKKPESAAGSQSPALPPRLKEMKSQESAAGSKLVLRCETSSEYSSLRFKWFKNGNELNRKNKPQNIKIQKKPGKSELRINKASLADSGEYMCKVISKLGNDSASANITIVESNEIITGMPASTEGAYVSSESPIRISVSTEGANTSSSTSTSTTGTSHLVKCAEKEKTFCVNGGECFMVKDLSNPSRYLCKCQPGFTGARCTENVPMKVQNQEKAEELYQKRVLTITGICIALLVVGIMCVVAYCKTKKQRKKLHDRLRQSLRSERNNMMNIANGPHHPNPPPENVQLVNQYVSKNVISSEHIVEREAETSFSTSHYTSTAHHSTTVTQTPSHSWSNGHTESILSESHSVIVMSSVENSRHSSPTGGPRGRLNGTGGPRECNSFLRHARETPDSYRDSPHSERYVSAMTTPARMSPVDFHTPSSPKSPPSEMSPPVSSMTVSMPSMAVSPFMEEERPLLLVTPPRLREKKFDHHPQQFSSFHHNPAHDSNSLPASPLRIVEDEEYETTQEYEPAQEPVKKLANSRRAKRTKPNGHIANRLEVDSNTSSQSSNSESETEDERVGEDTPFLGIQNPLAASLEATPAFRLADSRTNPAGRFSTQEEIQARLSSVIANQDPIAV

[7] = system: Neuregulin-1 EGF-like domain; test: small molecules binding NRG1 EGF domain – biochemical, small-molecule microarray, 635 nm fluorescence, primary screen (AID 1081); conditions: higher = more signal;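 also: binding of the protein to compounds printed on small-molecule microarray slides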
[8] = FRG1 expression reporter modulators in myotubes – cell-based, C2C12 myotubes, firefly/Renilla luciferase, luminescence, FRG1 inhibition for FSHD, primary screen (AID 1084); conditions: FRG1 promoter luciferase, higher = more signal, called active from +8 up or from −8 down
[9] = small molecules captured by biotinylated probe aFST – biochemical, small-molecule microarray, fluorescence 635/667, stem cell growth factor project, primary screen (AID 1086); conditions: higher = more signal;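 also: score merges 667 nm fluorescence with signal-to-noise of each printed compound spot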
[10] = binders of probe aHhip on microarray, primary screen, stem cell growth factor project, biochemical, small-molecule microarray, fluorescence 635/667 (AID 1087); conditions: higher = more signal;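 also: score merges spot fluorescence at 667nm with spot signal to noise ratio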
[11] = system: PRMT1 (protein arginine N-methyltransferase 1); test: small molecules binding arginine methyltransferase PRMT1 – biochemical, small-molecule microarray, 635 nm fluorescence, primary screen (AID 1088); conditions: higher = more signal;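 also: binding of Prmt1 protein to compounds spotted on small-molecule microarray slides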
[12] = growth effects on S. cerevisiae YJM789 – YJM789 clinical isolate, OD600, 24 h, basal, primary screen (AID 1089); conditions: higher = more signal, called active from +8 up or from −8 down;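 also: growth of clinical yeast isolate S. cerevisiae YJM 789 seeded 1000 cells per well; test concentration not given here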
[13] = S. pombe growth modifiers, basal conditions – strain 972, OD600, 24 h, no modulator, primary screen (AID 1090);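 also: basal condition with compound alone and no growth modifier present; test concentration not given here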; conditions: S. pombe 972 growth, higher = more signal, called active from +8 up or from −8 down
[14] = budding yeast growth modifiers under rapamycin – strain BY4716, OD600, 96 h, primary screen (AID 1091); also: test concentration not given here; conditions: S. cerevisiae BY4716 + rapamycin, higher = more signal, called active from +8 up or from −8 down
[15] = biological target: Torsin-1A-interacting protein 2 (Homo sapiens) (UniProt Q8NFQ8); test: small molecules binding lysate-expressed LULL1 – cell lysate, human LULL1 lysate, 635/667 nm fluorescence, primary screen (AID 1092); conditions: small-molecule microarray, hLULL1 lysate binding, 635 nm fluorescence; higher = more signal;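 also: probe is lysate of COS7 cells overexpressing human LULL1; score merges per-feature 667 nm fluorescence with signal-to-noise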
Sequence of Torsin-1A-interacting protein 2 (Homo sapiens) (Q8NFQ8 whole entry, looked up): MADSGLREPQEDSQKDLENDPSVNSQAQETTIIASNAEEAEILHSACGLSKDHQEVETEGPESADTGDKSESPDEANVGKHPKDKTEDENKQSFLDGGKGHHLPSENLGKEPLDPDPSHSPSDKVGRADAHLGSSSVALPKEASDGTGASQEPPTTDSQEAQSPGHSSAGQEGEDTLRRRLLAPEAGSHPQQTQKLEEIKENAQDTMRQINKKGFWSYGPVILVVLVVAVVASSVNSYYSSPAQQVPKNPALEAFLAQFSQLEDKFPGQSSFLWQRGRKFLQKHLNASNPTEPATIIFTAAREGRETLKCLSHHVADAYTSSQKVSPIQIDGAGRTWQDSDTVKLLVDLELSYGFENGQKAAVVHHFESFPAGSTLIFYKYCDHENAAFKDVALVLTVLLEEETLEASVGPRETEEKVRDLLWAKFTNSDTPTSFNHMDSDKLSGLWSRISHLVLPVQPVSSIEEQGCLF

[16] = optical density change of DRC41 E. coli – strain DRC41, OD650, 24 h, E. coli filamentation project, primary screen (AID 1093);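 also: MC1000 strain lacking acrAB efflux and sulA so SOS filamentation is blocked; test concentration not given here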; conditions: E. coli DRC41 growth, higher = more signal, called active from +8 up or from −8 down
[17] = probe aLefty2 binding to arrayed compounds – biochemical, biotinylated probe, 635/667 nm fluorescence, primary screen (AID 1094); conditions: small-molecule microarray, higher = more signal;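 also: score merges spot fluorescence near 667 nm with spot signal-to-noise ratio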
[18] = system: Noggin (protein binding on small-molecule microarray); test: small molecules binding Noggin protein – biochemical, 635/667 nm fluorescence, primary screen (AID 1095); conditions: 635 nm fluorescence, higher = more signal;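 also: score merges 667 nm feature fluorescence with signal to noise over triplicate slides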
[19] = biological target: Neurogenic locus notch homolog protein 3 (Homo sapiens) (UniProt Q9UM47); test: small molecules binding NOTCH3 protein – biochemical, 635/667 nm fluorescence, primary screen (AID 1096); conditions: small-molecule microarray, 635 nm fluorescence, higher = more signal
Sequence of Neurogenic locus notch homolog protein 3 (Homo sapiens) (Q9UM47 whole entry, looked up): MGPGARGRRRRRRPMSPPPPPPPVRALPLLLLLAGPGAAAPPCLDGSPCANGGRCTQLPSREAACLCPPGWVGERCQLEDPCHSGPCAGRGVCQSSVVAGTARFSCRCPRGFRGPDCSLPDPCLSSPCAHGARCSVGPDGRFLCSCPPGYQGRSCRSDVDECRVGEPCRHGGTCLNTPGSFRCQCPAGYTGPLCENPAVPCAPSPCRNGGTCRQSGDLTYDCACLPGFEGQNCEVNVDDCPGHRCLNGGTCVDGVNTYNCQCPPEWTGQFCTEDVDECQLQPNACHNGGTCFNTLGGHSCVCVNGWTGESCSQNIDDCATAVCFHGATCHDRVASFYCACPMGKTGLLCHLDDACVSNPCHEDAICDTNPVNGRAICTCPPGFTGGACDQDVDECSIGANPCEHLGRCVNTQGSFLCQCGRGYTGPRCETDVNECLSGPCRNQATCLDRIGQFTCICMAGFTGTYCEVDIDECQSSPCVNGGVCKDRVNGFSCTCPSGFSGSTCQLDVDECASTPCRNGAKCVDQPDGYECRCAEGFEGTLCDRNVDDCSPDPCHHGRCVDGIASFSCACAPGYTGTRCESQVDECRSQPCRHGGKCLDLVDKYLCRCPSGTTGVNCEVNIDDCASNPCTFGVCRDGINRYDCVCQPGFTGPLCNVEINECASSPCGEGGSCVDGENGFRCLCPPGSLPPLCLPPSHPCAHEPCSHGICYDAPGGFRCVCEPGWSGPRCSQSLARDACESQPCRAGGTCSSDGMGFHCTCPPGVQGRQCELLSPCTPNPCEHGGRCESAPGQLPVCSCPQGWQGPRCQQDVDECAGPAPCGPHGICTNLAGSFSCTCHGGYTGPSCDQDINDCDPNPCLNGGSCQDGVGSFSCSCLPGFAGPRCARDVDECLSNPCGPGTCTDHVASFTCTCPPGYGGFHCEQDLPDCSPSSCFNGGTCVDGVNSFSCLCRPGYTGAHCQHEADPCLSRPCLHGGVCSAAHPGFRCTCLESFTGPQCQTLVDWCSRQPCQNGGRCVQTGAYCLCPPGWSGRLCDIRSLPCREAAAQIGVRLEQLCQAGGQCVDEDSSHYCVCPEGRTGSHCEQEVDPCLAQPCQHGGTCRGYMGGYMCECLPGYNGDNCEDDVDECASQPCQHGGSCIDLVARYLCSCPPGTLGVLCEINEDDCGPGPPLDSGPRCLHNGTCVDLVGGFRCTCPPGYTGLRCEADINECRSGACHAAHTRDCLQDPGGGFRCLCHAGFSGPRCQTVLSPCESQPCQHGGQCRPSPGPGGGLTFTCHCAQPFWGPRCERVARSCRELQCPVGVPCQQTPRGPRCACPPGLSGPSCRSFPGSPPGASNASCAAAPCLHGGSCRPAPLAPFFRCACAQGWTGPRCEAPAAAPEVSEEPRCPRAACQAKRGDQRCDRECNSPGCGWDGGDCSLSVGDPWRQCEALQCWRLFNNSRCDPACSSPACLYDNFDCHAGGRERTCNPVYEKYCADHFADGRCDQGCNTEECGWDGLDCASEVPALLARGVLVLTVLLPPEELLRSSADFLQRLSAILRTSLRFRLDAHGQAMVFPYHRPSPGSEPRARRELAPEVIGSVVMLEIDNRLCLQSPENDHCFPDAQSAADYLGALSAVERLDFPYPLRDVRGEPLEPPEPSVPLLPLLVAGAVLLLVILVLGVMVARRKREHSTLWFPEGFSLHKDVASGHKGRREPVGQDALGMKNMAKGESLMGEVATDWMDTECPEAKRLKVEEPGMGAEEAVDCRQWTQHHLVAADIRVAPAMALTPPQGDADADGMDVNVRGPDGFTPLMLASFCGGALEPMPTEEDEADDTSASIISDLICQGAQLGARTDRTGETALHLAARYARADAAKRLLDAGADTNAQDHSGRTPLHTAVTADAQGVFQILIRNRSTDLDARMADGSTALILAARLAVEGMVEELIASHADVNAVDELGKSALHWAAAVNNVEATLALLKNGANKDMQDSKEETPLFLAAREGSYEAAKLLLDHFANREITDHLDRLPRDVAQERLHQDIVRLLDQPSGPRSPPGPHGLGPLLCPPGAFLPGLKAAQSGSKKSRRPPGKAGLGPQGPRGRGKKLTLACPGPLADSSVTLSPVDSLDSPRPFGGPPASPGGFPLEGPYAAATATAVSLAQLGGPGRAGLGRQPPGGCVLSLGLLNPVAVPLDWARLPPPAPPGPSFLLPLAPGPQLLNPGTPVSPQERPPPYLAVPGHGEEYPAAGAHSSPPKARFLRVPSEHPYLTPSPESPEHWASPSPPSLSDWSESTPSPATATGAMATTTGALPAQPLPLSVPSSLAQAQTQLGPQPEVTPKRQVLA

[20] = probe aEGFR binding to arrayed compounds – biochemical, biotinylated probe, 635/667 nm fluorescence, primary screen (AID 1097); conditions: small-molecule microarray, higher = more signal;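 also: probe is a biotinylated anti-EGFR antibody binding compounds printed on slides; score combines fluorescence near 667 nm and signal to noise of each spot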

| Compound | composite z-score [1] | composite z-score [2] | composite z-score [3] | composite z-score [4] | composite z-score [5] | composite z-score [6] | composite z-score [7] | z-score [8] | composite z-score [9] | composite z-score [10] | composite z-score [11] | z-score [12] | z-score [13] | z-score [14] | composite z-score [15] | z-score [16] | composite z-score [17] | composite z-score [18] | composite z-score [19] | composite z-score [20] |
| --- | --- | --- | --- | --- | --- | --- | --- | --- | --- | --- | --- | --- | --- | --- | --- | --- | --- | --- | --- | --- |
| COC(=O)c1ccc(C(O)C2C=CC3C(=O)N(C)C(=O)C3N2NC(=O)OC(C)(C)C)o1 (stereo not given) | -0.0154 | 0.252 | 0.0942 | 1.03 | 1.48 | 1.34 | 1.29 | 0.896 (inactive) | 0.76 | -0.0024 | 1.36 | -0.0904 (inactive) | 0.771 (inactive) | 0.122 (inactive) | 3.01 | -1.09 (inactive) | 0.177 | 0.356 | 0.526 | 0.0419 |
| CC(C)C(O)C1C=CC2C(=O)N(c3ccccc3)C(=O)C2N1Nc1ccc(C#N)cc1 (stereo not given) | 0.946 | 0.303 | 0.238 | 1.07 | 1.7 | 1.72 | 1.23 | 0.596 (inactive) | 1.49 | -0.168 | 1.04 | -0.108 (inactive) | 0.349 (inactive) | 1.39 (inactive) | 3.17 | -0.364 (inactive) | 0.576 | -0.388 | 0.903 | 0.154 |
| O=C1OCCC=C[C@H]2OC34C=CCN(c5ccc6ccccc6c5)C(=O)[C@H]3N(CCCCCO)C(=O)[C@@H]4C12 (stereo not given in full) | 1.05 | 2.06 | -0.116 | 0.0074 | -0.377 | 2.17 | 1.57 | -0.517 (inactive) | -0.188 | 0.0176 | 0.737 | -0.748 (inactive) | -1.64 (inactive) | -0.8 (inactive) | 2.42 | 1.12 (inactive) | -0.0953 | -0.586 | -0.039 | -0.157 |
| [N-]=[N+]=NCc1ccccc1C[C@@]1(C(=O)NCC(O)CO)N=C(c2ccc(OCCCO)cc2)O[C@@H]1c1ccccc1CN=[N+]=[N-] (stereo not given in full) | 0.178 | -0.342 | 0.0587 | 0.939 | 1.43 | 1.34 | 1.21 | -0.429 (inactive) | 0.704 | -0.115 | 1.52 | -0.235 (inactive) | 0.648 (inactive) | 1.34 (inactive) | 3.68 | 0.526 (inactive) | 0.0942 | 0.875 | 0.474 | -0.197 |
| O=C(CCN1CCOCC1)c1cccc(O)c1 | -0.302 | 1.79 | -0.0521 | 0.628 | 1.31 | 1.23 | 1.17 | -1.28 (inactive) | 0.852 | -0.0953 | 1.3 | -1.35 (inactive) | -5.52 (inactive) | -1.01 (inactive) | 0.571 | -2.03 (inactive) | 0.197 | 0.645 | 1.07 | 0.234 |
| CCOC(=O)C1=C[C@@H](CC)N(S(=O)(=O)c2ccc(C)cc2)[C@H]1c1ccccc1 | 0.119 | -0.872 | 0.0603 | 0.572 | 1.61 | 1.1 | 0.919 | -1.74 (inactive) | 0.962 | 0.0373 | 1.18 | -0.595 (inactive) | 0.849 (inactive) | 0.567 (inactive) | 2.71 | -0.556 (inactive) | 0.097 | 0.13 | 1.1 | 0.0356 |
| CN(C)C(=O)[C@]1(CCC(=O)OC(C)(C)C)N=C(c2ccc(OCCCO)cc2)O[C@@H]1c1ccccc1N=[N+]=[N-] | 0.542 | 1.78 | 0.147 | 1.2 | 1.36 | 2.01 | 1.45 | 3.22 (inactive) | 1.43 | -0.0867 | 1.54 | 1.1 (inactive) | 0.626 (inactive) | 0.0958 (inactive) | 3.78 | 0.515 (inactive) | 0.17 | 0.245 | 0.684 | 0.11 |
| NC(=O)NCC#Cc1ccc2c(c1)[C@]1(C(=O)N2)[C@H](C(=O)NC[C@H](O)c2ccccc2)[C@H]2C(=O)O[C@H](c3ccccc3)[C@H](c3ccccc3)N2[C@@H]1c1ccc(O)cc1 | -0.261 | 0.362 | 0.337 | 0.896 | 0.857 | 1.38 | 0.983 | 1.11 (inactive) | 0.077 | 0.356 | 1.39 | 1.94 (inactive) | 1.06 (inactive) | 3.72 (inactive) | 2.9 | -0.412 (inactive) | 0.138 | 1.27 | 1.13 | 0.151 |
| CC(C)c1ccc(NN2C(C(O)c3ccc(N(C)C)cc3)C=CC3C(=O)N(c4ccccc4)C(=O)C32)cc1 (stereo not given) | -0.145 | 1.43 | 0.0485 | 0.405 | 1.5 | 1.88 | 1.12 | 2.3 (inactive) | 1.46 | -0.166 | 1.56 | 0.372 (inactive) | 1.26 (inactive) | 0.197 (inactive) | 3.34 | -0.158 (inactive) | 0.188 | 0.109 | 1.03 | -0.027 |
| COc1ccc(C(=O)Nc2cccc(CN3C(=O)[C@]4(O[C@H](CC(=O)N5CCC[C@H]5CO)[C@@H]([Si](C)(C)c5ccc(OC)cc5)[C@@H]4C)c4ccccc43)c2)cc1 | -0.0422 | 0.717 | 0.0257 | 0.394 | 0.135 | 0.847 | 1.12 | -1.22 (inactive) | 0.156 | -0.253 | 1.38 | -0.979 (inactive) | -0.22 (inactive) | -0.378 (inactive) | 2.34 | 0.44 (inactive) | -0.181 | 0.467 | 0.869 | -0.157 |
